Source: PubChem BioAssay (Tox21)
Results filed as inconclusive are left out. The source made the active and inactive calls. Unless noted, calls come from the whole dose curve; as a rule, active = well fitted curve in the direction sought with a large enough effect in the repeat runs; inconclusive = weak or mixed curves; inactive = flat fitted curve, though single readings scatter.

Tests used:
[1] = qHTS assay to test for compound auto fluorescence at 535 nm (green) in HEK293 cells (AID 720680)
[2] = qHTS assay to test for compound auto fluorescence at 460 nm (blue) in HEK293 cell free culture (AID 720681)
Method in brief: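 Blue fluorescence (Ex 405/Em 460 nm, triamterene-equivalent) was read immediately after pin transfer of compound or DMSO into medium (DMEM, 10% FBS) without cells.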

[3] = qHTS assay to test for compound auto fluorescence at 535 nm (green) in HEK293 cell free culture (AID 720682)
Method in brief: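 Steps: dispense DMEM/10% FBS into empty wells; pin in compound or DMSO; measure fluorescence at 485/535 nm. Values are fluorescein equivalents.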

[4] = qHTS assay to test for compound auto fluorescence at 590 nm (red) in HEK293 cell free culture (AID 720683)
Method in brief: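 Red-channel autofluorescence of compounds in culture medium (DMEM, 10% FBS), no cells, measured at 540/590 nm. Rose Bengal sodium is the reference fluorophore for equivalence.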

[5] = qHTS assay to test for compound auto fluorescence at 590 nm (red) in HepG2 cell free culture (AID 720684)
Method in brief: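 Plate contents were MEM with 10% FBS plus test compound or DMSO, no cells. Fluorescence was recorded with 540 nm excitation and 590 nm emission.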

[6] = qHTS assay to test for compound auto fluorescence at 460 nm (blue) in HepG2 cell free culture (AID 720685)
Method in brief: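 Compound (23 nL) or DMSO pinned into cell-free MEM with 10% FBS; blue fluorescence read at 405/460 nm excitation/emission, expressed as auto-fluorescence equivalency to triamterene.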

[7] = qHTS assay to test for compound auto fluorescence at 535 nm (green) in HepG2 cell free culture (AID 720686)
[8] = qHTS assay to test for compound auto fluorescence at 460 nm (blue) in HepG2 cells (AID 720687)
Method in brief: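 Blue-channel autofluorescence (Ex/Em 405/460 nm, triamterene-equivalent) was measured after 1 hr compound exposure at 37 C, 5% CO2. Cells were HepG2, plated overnight at 37 C in MEM plus 10% FBS.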

[9] = molecular target: Glucocorticoid receptor (Homo sapiens) (UniProt P04150); experiment: qHTS assay to identify small molecule agonists of the glucocorticoid receptor (GR) signaling pathway (AID 720691; active = well fitted activation curve with a large enough effect in the signal ratio in the repeat runs, not every such curve was filed as active; the % refers to the signal ratio; note: potency is the fitted concentration of half-maximal effect); details: GR-bla HeLa, beta-lactamase reporter ratio, 18 h; activation: at 62.4 µM (top of the series)
Method in brief: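 Agonist mode in a HeLa line carrying a GRE-controlled beta-lactamase reporter. Compounds act for 18 h at 37 C before a 2 h room-temperature FRET substrate step and fluorescence reading.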

[10] = molecular target: Glucocorticoid receptor (Homo sapiens) (UniProt P04150); experiment: qHTS assay to identify small molecule antagonists of the glucocorticoid receptor (GR) signaling pathway (AID 720692; active = well fitted inhibition curve with a large enough effect in the signal ratio in the repeat runs, not every such curve was filed as active; the % refers to the signal ratio; note: potency is the fitted concentration of half-maximal effect)
Method in brief: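 Cells plated, rested 4 h at 37 C/5% CO2; compounds in DMSO pin-transferred; dexamethasone added to 5 nM final; 18 h at 37 C; B/G FRET substrate added, 2 h room temperature; fluorescence measured.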

Measured: Potency

Chain of Glucocorticoid receptor (Homo sapiens) (P04150 whole entry, looked up): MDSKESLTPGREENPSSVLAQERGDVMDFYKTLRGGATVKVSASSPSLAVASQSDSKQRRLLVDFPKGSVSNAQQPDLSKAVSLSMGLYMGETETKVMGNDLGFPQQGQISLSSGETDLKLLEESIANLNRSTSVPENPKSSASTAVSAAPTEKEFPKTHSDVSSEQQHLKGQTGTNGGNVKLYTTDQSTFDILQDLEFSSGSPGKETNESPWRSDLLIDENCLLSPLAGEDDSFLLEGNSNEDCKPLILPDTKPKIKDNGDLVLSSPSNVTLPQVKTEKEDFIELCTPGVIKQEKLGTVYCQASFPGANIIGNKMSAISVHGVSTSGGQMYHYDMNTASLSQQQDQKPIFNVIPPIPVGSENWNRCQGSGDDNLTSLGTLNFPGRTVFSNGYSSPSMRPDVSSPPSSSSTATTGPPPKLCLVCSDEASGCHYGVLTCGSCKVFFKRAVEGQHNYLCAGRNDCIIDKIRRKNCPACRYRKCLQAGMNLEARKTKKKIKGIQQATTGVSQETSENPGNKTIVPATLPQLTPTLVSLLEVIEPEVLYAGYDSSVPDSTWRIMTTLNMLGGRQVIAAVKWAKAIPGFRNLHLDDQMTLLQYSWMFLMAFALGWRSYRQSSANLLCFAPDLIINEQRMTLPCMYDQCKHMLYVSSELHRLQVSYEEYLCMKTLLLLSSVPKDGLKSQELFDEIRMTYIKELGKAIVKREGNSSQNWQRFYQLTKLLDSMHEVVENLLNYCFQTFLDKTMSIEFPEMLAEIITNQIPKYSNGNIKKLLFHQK

O=C(c1ccc(F)cc1)C1CCN(CCn2c(=O)[nH]c3ccccc3c2=O)CC1
inactive: [1] | [2] | [3] | [4] | [5] | [6] | [7] | [8] | [9]

OCCCCCCCCCCCCBr
inactive: [1] | [2] | [3] | [4] | [5] | [6] | [7] | [8] | [9]

CNCc1cc(F)ccc1Oc1ccc(Cl)c(Cl)c1
inactive: [1] | [2] | [3] | [4] | [5] | [6] | [7] | [8] | [9]

Cn1cc(C(=O)[C@@H]2CCc3nc[nH]c3C2)c2ccccc21
inactive: [1] | [2] | [3] | [4] | [5] | [6] | [7] | [8] | [9]

Cc1cc(CCN2CCN(c3nsc4ccccc34)CC2)cc2c1NC(=O)CC2(C)C
inactive: [1] | [2] | [3] | [4] | [5] | [6] | [7] | [8] | [9]

Cc1cc(O)c(Cl)c(C)c1Cl
inactive: [1] | [2] | [3] | [4] | [5] | [6] | [7] | [8] | [9]

O=[N+]([O-])c1ccccc1Nc1ccccc1
inactive: [1] | [2] | [3] | [4] | [5] | [6] | [7] | [8] | [9]

CCCCCCCC/C=C\CCCCCCCCOCCO
inactive: [1] | [2] | [3] | [4] | [5] | [6] | [7] | [8]

CNC(=O)c1ccccc1
inactive: [1] | [2] | [3] | [4] | [5] | [6] | [7] | [8] | [9]

Cc1cccc2c1cc1ccc3cccc4ccc2c1c34
active: [9] 5.01 µM [fluorescent]
inactive: [1] | [2] | [3] | [4] | [5] | [6] | [7] | [8]

CC(NN)c1ccccc1 (stereo not drawn)
inactive: [1] | [2] | [3] | [4] | [5] | [6] | [7] | [8] | [9] | [10]

Cc1cccc(S(=O)(=O)O)c1C
inactive: [1] | [2] | [3] | [4] | [5] | [6] | [7] | [8] | [9] | [10]

CC(=O)S[C@@H]1CC2=CC(=O)CC[C@]2(C)[C@H]2CC[C@@]3(C)[C@@H](CC[C@@]34CCC(=O)O4)[C@H]12
active: [10] 5.35 µM
inactive: [1] | [2] | [3] | [4] | [5] | [6] | [7] | [8]
